Test results reported in PubChem BioAssay (Tox21).
Values joined by “and” are separate entries in the source; they are usually repeats but may differ in a detail not shown here. Identical values can stand only once. Some structures have more than one record in an assay (separate samples or runs), and their calls can disagree. Active and inactive are the calls of the source. Unless noted, the call rests on the fitted dose curve; in most records, active means well fitted curve in the direction sought with a large enough effect in the repeat runs; inconclusive means weak or mixed curves; inactive means no such curve, though single readings can be large; an effect the other way counts as inactive or inconclusive.

Experiments:
[1] = qHTS assay to identify small molecule antagonists of the thyroid receptor (TR) signaling pathway - cell viability counter screen (AID 743064); further: nearly all actives have a fitted effect of over 50% in size; further: potency means the concentration at half of the fitted maximal effect
Procedure, shortened: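 GH3.TRE-Luc cells, 4 h pre-plating; cpd + T3 1 nM final; 37 °C 23.5 h; CellTiter-Fluor 30 min; fluorescence read.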

[2] = qHTS assay to identify small molecule antagonists of the thyroid receptor (TR) signaling pathway (AID 743065); further: nearly all actives have a fitted effect of over 55% in size; further: potency means the concentration at half of the fitted maximal effect
Procedure, shortened: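 GH3.TRE-Luc rat pituitary cells (two TREs driving luciferase) were dosed with compound, then stimulated with 1 nM T3 (final) for 23.5 h at 37 C. ONE-Glo luminescence was the read-out, with CellTiter-Fluor fluorescence as the cytotoxicity counter-screen.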

[3] = tested on: thyroid hormone receptor (rat, GH3 cells); assay: qHTS assay to identify small molecule agonists of the thyroid receptor (TR) signaling pathway (AID 743066; calls by dose curve; further: potency means the concentration at half of the fitted maximal effect)
[4] = qHTS assay to identify small molecule antagonists of the estrogen receptor alpha (ER-alpha) signaling pathway - cell viability counter screen (AID 743074; calls by dose curve;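 further: HEK293 cells carrying ER-alpha-UAS-bla reporter stimulated with 17beta-estradiol; nearly all actives have a fitted effect of over 45% in size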; further: potency means the concentration at half of the fitted maximal effect)
[5] = qHTS assay to identify small molecule antagonists of the estrogen receptor alpha (ER-alpha) signaling pathway using the BG1 cell line - cell viability counter screen (AID 743081);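 further: compound given together with 17beta-estradiol as the ER stimulus; nearly all actives have a fitted effect of over 45% in size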; further: potency means the concentration at half of the fitted maximal effect
Aromatase (Homo sapiens) = Aromatase (Homo sapiens) (UniProt P11511); assay: qHTS assay to identify aromatase inhibitors (AID 743083); further: nearly all actives have a fitted effect of over 55% in size; further: potency means the concentration at half of the fitted maximal effect
[6] = qHTS assay to identify aromatase inhibitors - cell viability counter screen (AID 743084);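 further: cells stimulated with testosterone during compound exposure; nearly all actives have a fitted effect of over 55% in size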; further: potency means the concentration at half of the fitted maximal effect
[7] = target: Aryl hydrocarbon receptor (Homo sapiens) (UniProt P35869); assay: qHTS assay to identify small molecule that activate the aryl hydrocarbon receptor (AhR) signaling pathway (AID 743085); further: nearly all actives have a fitted effect of over 15% in size; further: potency means the concentration at half of the fitted maximal effect;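 on activation: HG2L7.5c1 human HepG2 liver cells with stably integrated DRE-driven firefly reporter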
Procedure, shortened: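 Luminescence read-out: ONE-Glo reagent, 30 min at room temperature, in HG2L7.5c1 HepG2 reporter cells treated 24 h at 37C. Viability was measured beforehand by CellTiter-Fluor fluorescence after 30 min at 37C.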

[8] = qHTS assay to identify small molecule that activate the aryl hydrocarbon receptor (AhR) signaling pathway - cell viability counter screen (AID 743086); further: nearly all actives have a fitted effect of over 45% in size; further: potency means the concentration at half of the fitted maximal effect
Procedure, shortened: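 HepG2-AhR-luc (HG2L7.5c1) cells, 4000/well, treated 24 h at 37 C with compound; viability measured as CellTiter-Fluor fluorescence after 30 min in the same wells as the luciferase read.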

[9] = target: Peroxisome proliferator-activated receptor gamma (Homo sapiens) (UniProt P37231); assay: qHTS assay to identify small molecule agonists of the peroxisome proliferator-activated receptor gamma (PPARg) signaling pathway (AID 743094; active means well fitted activation curve with a large enough effect in the signal ratio in the repeat runs, not every such curve was filed as active; inconclusive means weak or mixed curves, or effect the other way; inactive means no such curve, though single readings can be large or run the other way; the % refers to the signal ratio)
Procedure, shortened: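 Compounds dissolved in DMSO were added to PPARg UAS-bla HEK293H cells for 17 h at 37C, and reporter expression was quantified by fluorescence intensity after 1 h with LiveBLAzer B/G FRET substrate.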

[10] = target: Peroxisome proliferator-activated receptor gamma (Homo sapiens) (UniProt P37231); assay: qHTS assay to identify small molecule antagonists of the peroxisome proliferator-activated receptor gamma (PPARg) signaling pathway (AID 743191; calls by dose curve; further: nearly all actives have a fitted effect of over 30% in size; further: potency means the concentration at half of the fitted maximal effect)
Procedure, shortened: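 GeneBLAzer PPARg UAS-bla HEK293H cells, 5 h post-plating, exposed to compounds 17 h at 37C. LiveBLAzer B/G FRET substrate added for 1 h at room temperature; beta-lactamase reporter read by fluorescence intensity.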

[11] = qHTS assay for small molecule agonists of the antioxidant response element (ARE) signaling pathway (AID 743202; active means well fitted activation curve with a large enough effect in the signal ratio in the repeat runs, not every such curve was filed as active; inconclusive means weak or mixed curves, or effect the other way; inactive means no such curve, though single readings can be large or run the other way; the % refers to the signal ratio; further: potency means the concentration at half of the fitted maximal effect)
Procedure, shortened: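 ARE-bla HepG2 cells (beta-lactamase reporter under the antioxidant response element), plated 5 hours, then exposed to compounds 16 hours at 37 C. LiveBLAzer B/G FRET substrate added for 2 hours at room temperature; fluorescence intensity read.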

[12] = qHTS assay for small molecule activators of the heat shock response signaling pathway - cell viability counter screen (AID 743209); further: nearly all actives have a fitted effect of over 50% in size; further: potency means the concentration at half of the fitted maximal effect
Procedure, shortened: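 Readout: CellTiter-Glo luminescence, 30 min at room temperature. System: HSE-bla HeLa cells, 1500/well, plated overnight. Treatment: compounds in DMSO, 5 h at 37 C.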

[13] = qHTS assay for small molecule activators of the heat shock response signaling pathway (AID 743210; active means well fitted activation curve with a large enough effect in the signal ratio in the repeat runs, with a control signal flat, not every such curve was filed as active; inconclusive means weak or mixed curves; the % refers to the signal ratio)
Procedure, shortened: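 HSE-bla HeLa cells (beta-lactamase reporter under heat shock response elements), plated overnight, then exposed to compounds 5 h at 37 C; LiveBLAzer B/G FRET substrate added, 2.5 h at room temperature, fluorescence intensity read.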

[14] = qHTS assay to identify small molecule antagonists of the peroxisome proliferator-activated receptor gamma (PPARg) signaling pathway - cell viability counter screen (AID 743194); conditions: Potency: co-treated with 50 nM rosiglitazone unless noted; further: nearly all actives have a fitted effect of over 55% in size
Procedure, shortened: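 Cytotoxicity counter screen in PPARg-bla HEK293H cells, same wells as reporter assay. Compounds plus 50 nM rosiglitazone (final) for 17 h at 37 C, then viability read by CellTiter-Glo luminescence.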

[15] = target: Estrogen receptor (Homo sapiens) (UniProt P03372); assay: qHTS assay to identify small molecule antagonists of the estrogen receptor alpha (ER-alpha) signaling pathway (AID 743069; active means well fitted curve in the direction sought with a large enough effect in the signal ratio in the repeat runs, not every such curve was filed as active; inconclusive means weak or mixed curves, or effect the other way; inactive means no such curve, though single readings can be large or run the other way; the % refers to the signal ratio; further: potency means the concentration at half of the fitted maximal effect)
Procedure, shortened: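 HEK293 ER-alpha-UAS-bla GripTite cells, held overnight in 2% charcoal-stripped FBS, 5,000 cells/well, preincubated 4 h, then compound plus 17beta-estradiol for 18 h at 37C. Beta-lactamase read by LiveBLAzer B/G FRET substrate, 2 h at room temperature.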

[16] = target: Estrogen receptor (Homo sapiens) (UniProt P03372); assay: qHTS assay to identify small molecule agonists of the estrogen receptor alpha (ER-alpha) signaling pathway (AID 743075; calls by dose curve)
[17] = qHTS assay to identify small molecule antagonists of the estrogen receptor alpha (ER-alpha) signaling pathway using the BG1 cell line (AID 743080; calls by dose curve;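 further: BG1 cells stimulated with 17beta-estradiol alongside compound; nearly all actives have a fitted effect of over 25% in size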; further: potency means the concentration at half of the fitted maximal effect)
Procedure, shortened: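 Luciferase inhibition measured with ONE-Glo after 30 min at RT in BG1Luc4E2 cells given test compounds and 17beta-estradiol for 21.5 h at 37 C; CellTiter-Fluor viability read in the same wells beforehand.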

[18] = qHTS assay for small molecule agonists of the antioxidant response element (ARE) signaling pathway - cell viability counter screen (AID 743203; calls by dose curve; further: nearly all actives have a fitted effect of over 55% in size; further: potency means the concentration at half of the fitted maximal effect)
Procedure, shortened: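 Following 16 hrs of compound treatment at 37C, HepG2 cells with an ARE-controlled beta-lactamase gene were lysed with CellTiter-Glo. Luminescence was read after 30 min at room temperature.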

[19] = target: Estrogen receptor (Homo sapiens) (UniProt P03372); assay: qHTS assay to identify small molecule agonists of the estrogen receptor alpha (ER-alpha) signaling pathway using the BG1 cell line (AID 743079); conditions: BG1Luc4E2 cells, ERE-luciferase agonist, 22 h; activation: at 70.3 µM (top of the series) unless noted; further: nearly all actives have a fitted effect of over 20% in size

Measured: Potency

Sequence of Aryl hydrocarbon receptor (Homo sapiens) (P35869 whole entry, looked up): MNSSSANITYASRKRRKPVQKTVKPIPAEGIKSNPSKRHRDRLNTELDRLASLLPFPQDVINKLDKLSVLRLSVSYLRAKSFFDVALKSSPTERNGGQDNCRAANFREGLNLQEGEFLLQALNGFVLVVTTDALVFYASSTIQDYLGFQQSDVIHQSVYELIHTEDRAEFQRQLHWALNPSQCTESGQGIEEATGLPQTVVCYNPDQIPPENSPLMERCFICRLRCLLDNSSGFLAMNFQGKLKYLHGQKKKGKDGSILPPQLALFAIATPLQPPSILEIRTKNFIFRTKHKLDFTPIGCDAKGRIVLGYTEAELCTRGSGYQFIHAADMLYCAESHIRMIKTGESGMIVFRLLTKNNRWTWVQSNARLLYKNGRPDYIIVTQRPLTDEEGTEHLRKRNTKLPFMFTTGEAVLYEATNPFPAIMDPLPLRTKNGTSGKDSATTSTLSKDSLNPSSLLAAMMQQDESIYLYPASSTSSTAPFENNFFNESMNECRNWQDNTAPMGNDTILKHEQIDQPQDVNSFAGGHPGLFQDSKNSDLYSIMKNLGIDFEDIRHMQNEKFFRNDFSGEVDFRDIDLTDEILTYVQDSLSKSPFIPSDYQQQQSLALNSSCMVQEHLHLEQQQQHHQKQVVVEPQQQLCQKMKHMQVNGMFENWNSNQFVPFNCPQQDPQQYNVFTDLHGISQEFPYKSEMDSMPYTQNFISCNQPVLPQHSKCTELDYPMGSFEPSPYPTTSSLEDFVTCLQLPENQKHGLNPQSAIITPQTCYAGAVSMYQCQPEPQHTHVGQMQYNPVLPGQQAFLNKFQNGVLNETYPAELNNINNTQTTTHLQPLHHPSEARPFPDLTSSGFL
Sequence of Aromatase (Homo sapiens) (P11511 whole entry, looked up): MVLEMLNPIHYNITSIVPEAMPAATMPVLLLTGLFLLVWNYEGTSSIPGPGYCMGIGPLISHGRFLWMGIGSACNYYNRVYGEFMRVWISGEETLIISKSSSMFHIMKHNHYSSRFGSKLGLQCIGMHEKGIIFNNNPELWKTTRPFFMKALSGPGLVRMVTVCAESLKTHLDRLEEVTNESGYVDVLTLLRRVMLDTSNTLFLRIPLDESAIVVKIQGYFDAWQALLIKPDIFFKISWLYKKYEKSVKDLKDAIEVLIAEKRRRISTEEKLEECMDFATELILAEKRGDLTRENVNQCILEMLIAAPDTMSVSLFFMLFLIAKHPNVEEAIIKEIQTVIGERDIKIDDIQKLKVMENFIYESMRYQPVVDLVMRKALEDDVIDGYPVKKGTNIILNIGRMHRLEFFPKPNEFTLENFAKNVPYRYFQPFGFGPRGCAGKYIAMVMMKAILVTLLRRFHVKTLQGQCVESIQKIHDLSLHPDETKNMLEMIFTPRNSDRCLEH
Sequence of Peroxisome proliferator-activated receptor gamma (Homo sapiens) (P37231 whole entry, looked up): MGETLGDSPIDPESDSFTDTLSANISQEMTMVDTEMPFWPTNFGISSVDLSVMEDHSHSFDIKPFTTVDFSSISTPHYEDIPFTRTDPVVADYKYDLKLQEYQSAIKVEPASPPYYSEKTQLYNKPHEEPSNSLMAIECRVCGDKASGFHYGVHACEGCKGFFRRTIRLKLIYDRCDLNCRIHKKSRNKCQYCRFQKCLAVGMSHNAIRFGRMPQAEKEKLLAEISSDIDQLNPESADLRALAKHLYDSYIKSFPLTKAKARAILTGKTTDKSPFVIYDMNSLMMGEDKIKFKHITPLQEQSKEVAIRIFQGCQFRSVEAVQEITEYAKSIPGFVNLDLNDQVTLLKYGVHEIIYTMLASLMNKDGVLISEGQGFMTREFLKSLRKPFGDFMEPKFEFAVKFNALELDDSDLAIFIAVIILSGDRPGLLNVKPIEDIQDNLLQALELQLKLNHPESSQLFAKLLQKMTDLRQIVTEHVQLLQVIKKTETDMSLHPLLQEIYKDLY
Sequence of Estrogen receptor (Homo sapiens) (P03372 whole entry, looked up): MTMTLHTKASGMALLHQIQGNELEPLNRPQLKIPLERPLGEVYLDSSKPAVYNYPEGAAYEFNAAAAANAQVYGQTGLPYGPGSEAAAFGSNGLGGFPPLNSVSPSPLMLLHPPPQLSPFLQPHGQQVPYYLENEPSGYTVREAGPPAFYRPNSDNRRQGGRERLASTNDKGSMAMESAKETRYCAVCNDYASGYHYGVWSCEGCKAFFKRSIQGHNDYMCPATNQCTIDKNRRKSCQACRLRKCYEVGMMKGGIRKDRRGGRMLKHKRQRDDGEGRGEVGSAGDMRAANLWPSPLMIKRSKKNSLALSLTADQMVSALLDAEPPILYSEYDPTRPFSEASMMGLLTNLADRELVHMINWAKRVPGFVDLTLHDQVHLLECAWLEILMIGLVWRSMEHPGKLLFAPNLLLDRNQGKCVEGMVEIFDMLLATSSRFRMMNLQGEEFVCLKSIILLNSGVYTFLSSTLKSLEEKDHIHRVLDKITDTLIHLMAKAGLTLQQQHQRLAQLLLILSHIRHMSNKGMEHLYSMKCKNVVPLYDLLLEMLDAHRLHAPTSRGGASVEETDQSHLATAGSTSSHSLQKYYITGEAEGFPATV

CCOP(=O)(OCC)OCC
inactive: [1] | [2] | [3] | [4] | [5] | Aromatase (Homo sapiens) | [6] | [7] | [8] | [9] | [10] | [11] | [12] | [13]

CCNc1nc(Cl)nc(NC(C)(C)C#N)n1
inactive: [1] | [2] | [3] | [4] | [5] | Aromatase (Homo sapiens) | [6] | [7] | [8] | [9] | [10] | [14] | [11] | [12]

Cn1c(-c2ccccc2)cc(-c2ccccc2)[n+]1C
inactive: [1] | [2] | [3] | [15] | [16] | [5] | [6] | [7] | [8] | [9] | [10] | [14] | [12]
active: [17] 30.6 µM | Aromatase (Homo sapiens) 54.4 µM and 54.5 µM

NC(=O)CN1CCCC1=O
inactive: [1] | [2] | [3] | [4] | [5] | Aromatase (Homo sapiens) | [6] | [7] | [8] | [10] | [14] | [11] | [12] | [13]

CC(C)Nc1ccc(Nc2ccccc2)cc1
inactive: [3] | [16] | [5] | [18] | [12]
active: [1] 13.3 µM and 30.6 µM | [2] 11.9 µM and 30.5 µM and 17.2 µM | [4] 48.8 µM and 43.6 µM | Aromatase (Homo sapiens) 13.3 µM and 27.2 µM | [6] 30.5 µM and 54.5 µM | [11] 27.3 µM
inactive and 2.17 µM (active): [7]

CC(C)(c1ccccc1)c1ccc(O)c(C(C)(C)c2ccccc2)c1
inactive: [15] | [7] | [8]
60.6 µM (active) and inactive: [5]
active: [1] 13.6 µM and 12.2 µM | [2] 15.2 µM and 13.7 µM | [3] 1.52 µM | [4] 54.9 µM | Aromatase (Homo sapiens) 60.6 µM | [6] 48.1 µM | [18] 54 µM and 21.7 µM | [12] 48.5 µM and 24.5 µM

Clc1cccc(Cl)c1
inactive: [1] | [2] | [3] | [4] | [5] | Aromatase (Homo sapiens) | [6] | [7] | [8] | [9] | [10] | [14] | [11] | [18] | [12] | [13]

O=C1Nc2ccc(Cl)cc2C(c2ccccc2)=NC1O (stereo not given)
active: [2] 54.9 µM | [10] 44 µM
inactive: [1] | [3] | [4] | [5] | Aromatase (Homo sapiens) | [6] | [7] | [8] | [9] | [14] | [11] | [12] | [13]

Oc1ccc(Cl)cc1Cl
inactive: [1] | [2] | [3] | [15] | [16] | [19] | [17] | [5] | Aromatase (Homo sapiens) | [6] | [7] | [8] | [9] | [10] | [11] | [18] | [12] | [13]

NN=C(N)N
active: [7] 30.6 µM
inactive: [1] | [2] | [3] | [4] | [5] | Aromatase (Homo sapiens) | [6] | [8] | [9] | [10] | [14] | [11] | [12] | [13]

C=CC(Cl)CCl (stereo not given)
inactive: [1] | [2] | [3] | [4] | [5] | Aromatase (Homo sapiens) | [6] | [7] | [8] | [10] | [11] | [18] | [12] | [13]

S=c1[nH]c2ccccc2[nH]1
inactive: [1] | [2] | [3] | [4] | [5] | Aromatase (Homo sapiens) | [6] | [8] | [9] | [10] | [14] | [18] | [12] | [13]
active: [7] 68.6 µM

N#Cc1nn(-c2c(Cl)cc(C(F)(F)F)cc2Cl)c(N)c1S(=O)C(F)(F)F (stereo not given)
inactive and 30.8 µM (active): [8]
inactive: [3] | [4] | [16] | [5] | [6] | [7] | [9] | [10] | [14] | [12]
active: [1] 29.8 µM and 61.5 µM | [2] 26.6 µM and 19.4 µM | [15] 17.5 µM [inconclusive] | [17] 7.5 µM and 24.5 µM | Aromatase (Homo sapiens) 33.5 µM and 19.4 µM
